# The full list was thinned out, with hits kept by preference.
# YopH inh: YopH tyrosine phosphatase inhibitors, primary screen, biochemical, fluorescence Ex485/Em525 | inhibition, % (concentration not given with the values) | 140,000 compounds, 0.16% hits | AID 898, 2007; in the data active means inhibition above about 50%
# RmlCD inh 1536: M. tuberculosis RmlC/RmlD coupled enzyme inhibitors, primary screen, biochemical, compound mixtures, 384-well, from 1536-well plates; inhibition, % at 3.6 µM; RmlC+RmlD coupled enzyme assay, percent inhibition; primary screen in compound mixtures; 160,000 compounds, 0.03% hits; dTDP-4-dehydrorhamnose reductase (Mycobacterium tuberculosis (strain ATCC 25618 / H37Rv)) …; in the data active means inhibition mostly above about 34%, no sharp cut-off
# Target sequence (P9WH09 whole entry, looked up): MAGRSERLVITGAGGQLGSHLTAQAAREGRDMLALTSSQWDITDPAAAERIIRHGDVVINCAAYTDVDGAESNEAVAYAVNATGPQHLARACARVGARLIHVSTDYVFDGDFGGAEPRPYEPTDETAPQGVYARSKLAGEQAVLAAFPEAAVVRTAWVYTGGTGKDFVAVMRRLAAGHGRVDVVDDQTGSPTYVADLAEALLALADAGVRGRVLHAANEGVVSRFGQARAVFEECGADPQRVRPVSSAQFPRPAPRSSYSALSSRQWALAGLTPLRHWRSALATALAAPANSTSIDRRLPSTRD
# Target sequence (P9WH11 whole entry, looked up): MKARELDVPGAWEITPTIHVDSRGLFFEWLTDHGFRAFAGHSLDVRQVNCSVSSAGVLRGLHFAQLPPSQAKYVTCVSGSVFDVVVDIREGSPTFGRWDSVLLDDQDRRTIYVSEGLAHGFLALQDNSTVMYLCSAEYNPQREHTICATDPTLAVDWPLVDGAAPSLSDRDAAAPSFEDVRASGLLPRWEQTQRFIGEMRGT
# Numbers without * were called inactive; . = not tested or not shown.
SMILES,YopH inh,RmlCD inh 1536
COC(=O)c1nnn(-c2nc(N(C)C)nc(N(C)C)n2)c1C,.,-7
CNC(=O)Nc1ccccc1C(=O)Nc1ccccc1,.,1
CC(=O)[C@@H]1[C@@H](C(=O)c2ccc(C)cc2)[C@]2(C(=O)Nc3ccccc32)[C@H]2C=Cc3cc(F)ccc3N12,27,-5
Cc1nc2c(n1C1CCCCC1)C(=O)c1ccccc1C2=O,-28,18
CCOC(=O)C(=O)Nc1ccc(Oc2ccccc2)cc1,.,-7
CC1(C)COC(/C=C/c2ccc([N+](=O)[O-])cc2)=N1,52*,7
COc1ccc(CN2C(=O)c3ccccc3C(/C=N/OCc3ccc(Cl)cc3)C2=O)cc1 (stereo not drawn),-6,7
CCOC(=O)c1ccc(NS(=O)(=O)c2cc(-c3nnnn3C(C)C)ccc2OC)cc1,62*,.
Oc1ccc(C=Nc2cccc3ncccc23)c(O)c1,-43,6
Cc1ccc(C)c(N2CCN(C(=O)c3csc4ccccc34)CC2)c1,-18,0
CCCCN(CCCC)C(=S)NC(=O)c1ccccc1Cl,-28,-14
COCCNC(=O)COC(=O)/C=C/c1c(C)nn(Cc2ccc(Cl)cc2Cl)c1Cl,24,4
CC1CN(S(=O)(=O)c2cccc(C(=O)OCc3cc(=O)oc4cc(O)ccc34)c2)CC(C)O1 (stereo not drawn),1,64*
Cc1onc(-c2c(Cl)cccc2Cl)c1C(=O)NCc1ccccn1,-20,-5
O=C1C=C(NCCN2CCOCC2)C(=O)c2cnccc21,101*,.
CN(CC(=O)N1CCCc2c1c(=O)oc1ccc(O)cc21)Cc1ccccc1,51*,30
CCCOc1ccc2oc(=O)c3c(c2c1)CCCN3C(=O)CN1CCCC(C(=O)OCC)C1 (stereo not drawn),-9,19
Cc1oc2c(CN3CCOCC3)c(O)ccc2c(=O)c1-c1ccccc1,-48,66*
O=C(c1ccc(F)cc1)[C@@H]1[C@@H](C(=O)c2ccccc2)[C@@]2(C(=O)Nc3ccccc32)[C@H]2c3ccccc3C=CN12,83*,4
CCC(=O)NC(=S)Nc1ccc(NC(=O)c2ccc([N+](=O)[O-])cc2Cl)cc1,-30,-11
CCCCn1c(N)c(Sc2ccccc2)c(=O)[nH]c1=O,-31,11
O=c1[nH]c2ccccc2c(O)c1-c1ccccc1[N+](=O)[O-],.,-11
COc1ccc(OC)c(-c2c3cc(O)c(=O)cc-3oc3cc(O)c(O)cc23)c1,55*,6
CN(C1=C(NC(=O)c2ccccc2)C(=O)c2ccccc2C1=O)C1CCS(=O)(=O)C1 (stereo not drawn),65*,.
COc1ccc(-c2cc(=NC(CC(C)C)C(=O)O)c3cc(C)ccc3o2)cc1 (stereo not drawn),-10,-9
SMILES,YopH inh,RmlCD inh 1536
Cc1ccc(C2C3C(=O)N(c4ccc(C)cc4)C(=O)C3N3CCCN23)cc1 (stereo not drawn),.,-3
CC(=C/C(=O)O)/C=C/c1ccc([N+](=O)[O-])cc1,-12,8
O=c1nccc(Nc2ccccc2)[nH]1,.,-6
O=C(NN=c1c(=O)c2ccccc2c1=O)c1ccccc1,68*,2
CCc1ccc(OCC(=O)N(C)C2CCS(=O)(=O)C2)cc1 (stereo not drawn),-26,.
COCCCNC(=O)CC(NS(=O)(=O)c1ccc(C)cc1)c1ccco1 (stereo not drawn),-26,4
CC(C)NC(=O)NC(=O)COC(=O)c1ccccc1Oc1ccccc1,-11,.
CCOC(=O)C(NC(=O)NCc1ccc(F)cc1)(OCC)C(F)(F)F (stereo not drawn),-15,-14
COc1ccc(C2=Nc3cccc4cccc(c34)N2)cc1,-21,1
Oc1ccc(C=Nc2ccc3ncccc3c2)c(O)c1,72*,-6
Cc1cc(=O)oc2cc(NS(=O)(=O)c3ccccc3)ccc12,.,43*
CCn1nnnc1-c1ccc(OC)c(S(=O)(=O)Nc2ccc(C(=O)OC)cc2)c1,-7,0
CCOc1cc(CNc2ccc(N3CCCC3)cc2)cc(Cl)c1OC,74*,.
Cc1ccc(S(=O)(=O)Nc2nc(C)c(NC(=O)Nc3ccc(Cl)cc3Cl)s2)cc1,0,28
N#Cc1ccccc1Cn1cc(C#N)c2ccccc21,51*,.
COc1ccc2c(c1)CCc1cc(C(=O)N3CCN(c4ccc(N5CCOCC5)nn4)CC3)sc1-2,76*,-19
CCOC(=O)C(NC(=O)Nc1ccccc1)(OCC)C(F)(F)F (stereo not drawn),53*,.
O=C(NCCN1CCOCC1)c1ccncc1,-31,-6
COc1ccc(CNC(=O)/C(C#N)=C2\N=C(NC(=O)c3cccs3)c3ccccc32)cc1,-10,9
CSc1sc(C(=O)O)c(C)c1C(C)=O,-32,-8
Nc1c(NCc2ccccc2F)c(=O)[nH]c(=O)n1Cc1ccccc1,64*,11
O=[N+]([O-])c1ccc(-c2csc3[n+]2CCS3)cc1,51*,.
CC(=O)C(C(C)=O)C1(O)C(=O)c2ccccc2C1=O,98*,7
N#CC1C(C#N)N2CCCN2C1c1ccc(Br)cc1 (stereo not drawn),.,-4
N#Cc1c(N2CCCC2)nc(N)c2c(N)nc(N3CCCC3)cc12,101*,.
SMILES,YopH inh,RmlCD inh 1536
CC(=O)Nc1nonc1-c1nc2ccccc2n1CCC(C)C,-39,-12
COc1cccc(-c2nc(CS(=O)(=O)CC(=O)N3CCc4ccccc4C3)c(C)o2)c1,80*,7
CSc1nsc(/C=C/Nc2ccc(F)cc2)c1C#N,.,5
O=C1C(=O)c2ccc(-c3ccccc3)cc2-c2ccccc21,77*,.
CC(C)OC(=O)C1C(=O)CC(C)(O)C(C(=O)OC(C)C)C1c1ccccc1 (stereo not drawn),.,4
CC1CCc2sc(C(=O)OCC(=O)NCc3ccc(F)cc3)cc2C1 (stereo not drawn),-27,-4
COc1ccccc1CNC(=O)c1ccc(OC(F)F)c(OC)c1,-39,6
O=C(O)c1ccc(NC2CC(=O)N(Cc3ccccc3)C2=O)cc1 (stereo not drawn),.,5
CN(C)S(=O)(=O)c1ccc(S(=O)(=O)Nc2ccc3c(c2)oc2ccccc23)cc1,6,-1
Cc1c(Cl)c(=O)oc2cc(OC(C)C)ccc12,-15,.
COc1ccc(CCNC(=O)CSc2ccc(-c3cccs3)nn2)cc1OC,.,-5
O=C(CN1CCCC1)N1CCCc2c1c(=O)oc1ccc(OCc3ccccc3)cc21,-37,-8
C/C=C1\C(OC2OC(CO)C(O)C(O)C2O)OC=C(C(=O)OC)C1CC(=O)OCC1C(C)C(OC(=O)CC2C(C(=O)OC)=COC(OC3OC(CO)C(O)C(O)C3O)/C2=C\C)CC1C(CO)CO (stereo not drawn),.,-14
Nc1ccc2c(c1)Cc1ccccc1-2,-23,5
O=C(O)c1ccccc1CSc1nc2ccccc2n1Cc1ccccc1C(=O)O,.,-14
CCOC(=O)C1=C(C)N[C@@]2(O)c3ccccc3C(=O)[C@@]12O,35,7
CCC1CCC(C(=O)NC(C(=O)NCCCN2CCCCC2C)C(C)C)CC1 (stereo not drawn),.,3
COC(=O)CCC(=O)NC(=S)Nc1cc(Cl)ccc1Cl,-43,4
COC(=O)C1C(C(C)C)N(c2ccccc2)OC1(C)O (stereo not drawn),59*,-4
CCCCCC(=O)NNC(=O)c1ccc(-c2ccccc2)cc1,-21,-10
COc1cccc(C(=O)COC(=O)c2ccc(NC(C)=O)cc2)c1,-35,28
CC(C(=O)N1CCCc2c1c(=O)oc1ccc(O)cc21)N1CCc2ccccc2C1 (stereo not drawn),53*,8
CC(=O)Nc1c(C)ccc(S(N)(=O)=O)c1C,.,4
COc1ccc2nc3ccccc3nc2c1,.,-8
